# Source: ChEMBL document CHEMBL3988442, “University of Dundee, Small-Polar-MMV Screening Library” (2021)
# Hit rate of the full screen: of about 69,000 compounds, about 1,000 (1.4%) showed an effect of 50% or more. What follows is part of a selection rich in strong results, with near analogues and random picks from the rest.
# Test system: Leishmania donovani
# Assay: Leishmania intramacrophage assay
# Assay type: functional, organism-based
# Set-up: scale not given: in the data most compounds retested in dose-response had high values
structure (smiles),measurement,setting,value
CN1CCO[C@@H]2CN(S(=O)(=O)c3ccccc3)C[C@@H]2C1.O=C(O)C(F)(F)F,Percent Effect,"30.3 µM, […]",29.49%
OCC1CCCN1c1cc(NCCc2nccs2)ncn1 (stereo not given),Percent Effect,"30.3 µM, […]",55.11%
OCC1CCCN1c1cc(NCc2ccccn2)ncn1 (stereo not given),Percent Effect,"30.3 µM, […]",50.11%
OCC1CCCN1c1cc(NCCc2ccsc2)ncn1 (stereo not given),Percent Effect,"30.3 µM, […]",-26.43%
OCC1CCCN1c1cc(NCCNc2ccccn2)ncn1 (stereo not given),Percent Effect,"30 µM, 30.03 µM",16.04%
OCC1CCCN1c1cc(NCCNc2cccnn2)ncn1 (stereo not given),Percent Effect,"30.3 µM, […]",20.93%
OCC1CCCN1c1cc(NCCc2ccccn2)ncn1 (stereo not given),Percent Effect,"30.3 µM, […]",47.66%
NC(=O)[C@@H]1CCCN1C(=O)c1csc(-c2ccc(C(F)(F)F)cc2)n1,Percent Effect,"30.3 µM, […]",24.55%
CNC(=O)c1cc(OC)c(OC)cc1N(C)S(C)(=O)=O,Percent Effect,"30.3 µM, […]",-11.85%
COc1ccc(CCCC(=O)NCc2c(C)noc2C)cc1F,Percent Effect,"30.3 µM, […]",0.2518%
Cc1cc(C)cc(C(=O)NCc2ncnn2C)c1,Percent Effect,"30.3 µM, […]",-3.252%
COC(=O)CCNC(=O)c1nnn(-c2ccc(F)cc2)c1C1CC1,Percent Effect,"30.3 µM, […]",23.19%
COc1cccc(CNCc2ccc(F)c(Cl)c2)c1O,Percent Effect,"30.3 µM, […]",3.534%
COc1cccc(CNCc2ccccc2Cl)c1O,Percent Effect,"30.3 µM, […]",11.74%
COc1cccc(CNCc2ccc(F)cc2Cl)c1O,Percent Effect,"30.3 µM, […]",50.12%
COCCCC(=O)N(C)c1ccc(F)c(Cl)c1,Percent Effect,"30.3 µM, […]",10.71%
O=c1oc(-c2ccc(F)cc2)nn1CN1CCCCC1,Percent Effect,30 µM,11.98%
COCCNC(=O)c1sc(Nc2ccc(Cl)cn2)nc1C,Percent Effect,"30 µM, 30.03 µM",-6.179%
COCC1CN(c2ccc(C)nn2)Cc2cnn(C)c21.O=C(O)C(F)(F)F.O=C(O)C(F)(F)F (stereo not given),Percent Effect,"30.3 µM, […]",1.62%
CCc1nc2c(N3CCC4(CC3)CC(=O)N(CC(C)C)C4)ncnc2o1,Percent Effect,"30.3 µM, […]",71.44%
CCc1nc2c(N3CCC4(CC3)CNC(=O)C4)ncnc2o1,Percent Effect,"30.3 µM, […]",11.46%
CCc1nc2c(N3CCC4(CC3)CC(=O)N(CC)C4)ncnc2o1,Percent Effect,"30.3 µM, […]",0.202%
CCOCC(=O)N1CCOCC2(CCN(c3ncccn3)C2)C1.O=C(O)C(F)(F)F (stereo not given),Percent Effect,"30.3 µM, […]",-3.02%
OCCC1CN(C2CCC2)CCN1C1CCCC1 (stereo not given),Percent Effect,"30 µM, 30.03 µM",24.92%
Clc1ccccc1CCN1CCN(c2ccc3nncn3n2)CC1,Percent Effect,30 µM,7.685%
O=C(CN1CCCC(c2ccn[nH]2)C1)Nc1nncs1 (stereo not given),Percent Effect,"30.3 µM, […]",11.72%
Cc1cc(C2CCCN(CC(=O)Nc3nc4c(s3)CCC4)C2)n[nH]1 (stereo not given),Percent Effect,"30.3 µM, […]",34.8%
O=C(CN1CCCC(c2ccn[nH]2)C1)Nc1nc2c(s1)CCC2 (stereo not given),Percent Effect,"30.3 µM, […]",51.08%
Cc1nnc(NC(=O)CN2CCCC(c3ccn[nH]3)C2)s1 (stereo not given),Percent Effect,"30.3 µM, […]",-18.19%
O=C(CN1CCCC(c2ccn[nH]2)C1)Nc1nc2c(s1)CCCC2 (stereo not given),Percent Effect,"30.3 µM, […]",57.39%
O=C(CN1CCCC(c2ccn[nH]2)C1)N1CCCc2ccccc21 (stereo not given),Percent Effect,"30.3 µM, […]",-7.148%
CN(C)CCN1C(=O)CC[C@@H]2[C@H]1CCN2C(=O)c1ccc(C#N)cc1.O=C(O)C(F)(F)F,Percent Effect,"30.3 µM, […]",2.551%
Cc1ccc(CN(CCCn2ccnc2)Cc2c[nH]cn2)s1.O=C(O)CC(O)(CC(=O)O)C(=O)O,Percent Effect,"30 µM, 30.03 µM",29.23%
CCc1ccc(CN(CCCn2ccnc2)Cc2ccc(C)s2)o1.O=C(O)CC(O)(CC(=O)O)C(=O)O,Percent Effect,"30 µM, 30.03 µM",12.85%
CC(NC(=O)N(C)Cc1ccsc1)c1ccc2c(c1)OCO2 (stereo not given),Percent Effect,"30 µM, 30.03 µM",29.16%
O=C(Nc1nncs1)NC1CCOc2ccccc21 (stereo not given),Percent Effect,"30 µM, 30.03 µM",-9.341%
Cn1cc(CN2CC[C@H]3O[C@@H](COCc4cccnc4)CC[C@H]32)cn1.O=C(O)C(F)(F)F.O=C(O)C(F)(F)F,Percent Effect,"30.3 µM, […]",18.07%
O=C(COc1ccccc1)NCC1CCN(Cc2ccsc2)CC1,Percent Effect,"30.3 µM, […]",8.301%
CCCS(=O)(=O)N1C[C@@H]2CN(Cc3ccoc3)CCO[C@@H]2C1.O=C(O)C(F)(F)F,Percent Effect,"30.3 µM, […]",15.12%
Cc1ccc(OCCCC(=O)Nc2nonc2C)cc1C,Percent Effect,"30.3 µM, […]",1.215%
Cc1ccsc1CCNC(=O)CCC(=O)NC1CCCC1,Percent Effect,"30.3 µM, […]",16.22%
Cc1ncsc1-c1nc(-c2cccc(CN3CCOCC3)c2)no1,Percent Effect,"30.3 µM, […]",19.67%
Cc1nn2c(-c3snnc3C)nnc2s1,Percent Effect,"30.3 µM, […]",93.73%
Cc1nnsc1-c1nnc2sc(C3CCC3)nn12,Percent Effect,"30.3 µM, […]",11.99%
Cc1nnsc1-c1nnc2sc(C(C)C)nn12,Percent Effect,"30.3 µM, […]",39.28%
CCN1CCN(Cc2ccnc(-c3cccnc3)n2)CC1.O=C(O)CC(O)(CC(=O)O)C(=O)O,Percent Effect,"30 µM, 30.03 µM",7.725%
Cc1ncsc1C(=O)N(C)Cc1ccsc1,Percent Effect,30 µM,23.48%
CCc1nc(NCC(=O)N2CCOCC2)c2c(n1)c(C)nn2CC,Percent Effect,"30 µM, 30.03 µM",6.056%
Cc1cc(NC(=O)NCC(C)N2CCc3ccccc32)no1 (stereo not given),Percent Effect,"30 µM, 30.03 µM",27.07%
CN(Cc1cccc(CCN)c1)Cc1cccc2ncccc12,Percent Effect,"30.3 µM, […]",68.5%
CN(Cc1cccc(OCCO)c1)Cc1cccc2ncccc12,Percent Effect,"30.3 µM, […]",37.97%
CN(Cc1cccnc1N)Cc1cccc2ncccc12,Percent Effect,"30.3 µM, […]",48.64%
CN(CCCc1cnn(C)c1)C(=O)C1CCC(=O)N(C2CCCC2)C1 (stereo not given),Percent Effect,"30.3 µM, […]",11.37%
COCCN1CCC(CNC(=O)C2(S(C)(=O)=O)CCCC2)CC1,Percent Effect,"30.3 µM, […]",19.2%
COCCN(C)C(C(=O)O)c1ccc(F)c(C)c1 (stereo not given),Percent Effect,"30.3 µM, […]",7.085%
CC(C)NC(=O)C1CN(Cc2ccc(F)cc2)CC12CCOCC2.O=C(O)C(F)(F)F (stereo not given),Percent Effect,"30.3 µM, […]",44.53%
NC(CC1CCCC1)c1ccc(Oc2ccccc2)cc1 (stereo not given),Percent Effect,"30.3 µM, […]",99.72%
OC(CN1CCN(CC2CCCCC2)CC1)c1ccccc1 (stereo not given),Percent Effect,"30.3 µM, […]",24.85%
Cl.NC(CC1CCCC1)c1ccccc1 (stereo not given),Percent Effect,"30.3 µM, […]",14.4%
CC(C)N(C)Cc1cc(=O)n2c(n1)CN(S(=O)(=O)C1CC1)CCC2.O=C(O)C(F)(F)F,Percent Effect,"30.3 µM, […]",28.49%
CN1CCO[C@@H]2CN(C(=O)Cc3cccs3)CC[C@@H]2C1.O=C(O)C(F)(F)F,Percent Effect,"30.3 µM, […]",32.46%
CC(C)N1CCO[C@@H]2CN(C(=O)NCc3ccccc3)CC[C@@H]2C1.O=C(O)C(F)(F)F,Percent Effect,"30.3 µM, […]",17.12%
CC(C)N1CCO[C@@H]2CN(C(=O)Cc3cccs3)CC[C@@H]2C1.O=C(O)C(F)(F)F,Percent Effect,"30.3 µM, […]",50.53%
CCOC(=O)c1nnc2ccccc2c1N1CCN(CC)CC1,Percent Effect,"30.3 µM, […]",18.05%
COc1ccc(-n2ccnc2-c2cnc(N(C)C)nc2)cc1OC,Percent Effect,"30.3 µM, […]",25.02%
